Results reported in PubChem BioAssay (NCI).
This is part of a sample that, as a whole, favours compounds with a hit. Of some 83,000 tested, about 20% had one in any assay.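 Treatment: one concentration, 48 hours, 96-well format. Scoring: percent growth, with anything below 10 considered active.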 Values without a mark were called inactive. The source made the active and inactive calls.

These compounds were tested on RPMI-8226 leukemia (assay: NCI-60 one-dose screen, 48 h (100 = growth as untreated, 0 = no growth, -100 = all killed)). Conditions: 10 µM unless noted.
Description: Growth inhibition of the RPMI-8226 human tumor cell line is measured as a screen for anti-cancer activity. Cells are grown in 96 well plates and exposed to the test compound for 48 hours. Compounds are tested at a single concentration, which is 10^-5 M for most compounds. The reported endpoint is percent growth (GI% or GIPRCNT), where numbers from 0 - 100% represent growth inhibition, and numbers from -100% - 0 represent cell death. For example, a value of 40 represents 60% growth inhibition. A value of 0 means no net growth occurred over the course of the experiment. A value of -40 indicates 40% of cells at the beginning of the experiment died by the end of the experiment. A value of -100 means all cells are dead at the end of the experiment.
NCI-60 Human Tumor Cell Lines Screen was performed using the standard one-dose NCI protocol, which is described in more detail at https://dtp.cancer.gov/discovery_development/nci-60/default.htm.
Compounds with GIPRCNT values below 10 were considered active. Activity score was based on GIPRCNT using the following formula: […]
Score is 0 for GIPRCNT values of 100 or above, 50 for GIPRCNT values of 0, and 100 for GIPRCNT values of -100.

Structure (SMILES) | growth
C/C(=N\O)C(=O)NCCCCCC(=O)Nc1ccccc1 | 106%
C[C@@H]1CC[C@@]2(OC1)O[C@H]1C[C@H]3[C@@H]4CC=C5C[C@@H](O[C@@H]6O[C@H](CO)[C@@H](O[C@@H]7O[C@@H](CO)[C@H](O)[C@H]7O)[C@H](O)[C@H]6O[C@@H]6O[C@@H](C)[C@H](O)[C@@H](O)[C@H]6O)CC[C@]5(C)[C@H]4CC[C@]3(C)[C@H]1[C@@H]2C | -60.1% (active)
c1ccc(CCc2ccccc2-c2cc(-c3ccccc3)on2)cc1 | 83.5%
CCCCCCC(CCCC)COC(=O)c1ccc(Cl)cc1 (stereo not given) | 108%
O=C1CC2C=CCN2C=C1NC(=O)C1CCCCC1 (stereo not given) | 107%
COC(=O)c1c2c(c(C)[n+]([O-])c1C)C(=O)C=CC2=O | -24.8% (active)
COC(=O)c1nc(-c2ccccc2)oc1S(=O)(=O)N1CCC(C(N)=O)CC1 | 41.3%
N#Cc1nc(-c2ccc(F)cc2)oc1S(=O)(=O)N1CCN(c2ccc(F)cc2)CC1 | 46.5%
COC(=O)c1ccc2c(c1)c1c(C)c3ccncc3c(C)c1n2C | 26.8%
Oc1c(I)cc(-c2nc3ccccc3s2)cc1CN(Cc1ccccn1)Cc1ccccn1 | 15.2%
O=C(NCc1ccccc1O)c1cccc2ccccc12 | 38.6%
CC1COCC(C)N1C1=C(Cl)C(=O)c2ccccc2C1=O (stereo not given) | 52.5%
COc1cc(-c2nc(SCCC(C)C)nc(N3CCOCC3)c2C#N)cc(OC)c1OC | 90.3%
Cc1ccc(/C=C/C(=O)c2ccc(NC(=O)CSc3nc4c([nH]3)c(=O)n(C)c(=O)n4C)cc2)c(C)c1 | 52.6%
COCC[C@H]1CCC/C=C/[C@@H]2C[C@H](O)C[C@H]2[C@H](O)/C=C/C(=O)O1 | 11.1%
C=C1C(=O)O[C@H]2[C@H]1CC/C(COC(=O)NCc1ccc(Cn3c(=O)sn(-c4ccc(OC)cc4)c3=O)cc1)=C\CC[C@@]1(C)O[C@@H]21 | -3.82% (active)
O=S(=O)(c1ccccc1)N1CCCN(c2nc(-c3ccccc3)nc3nc(-c4ccccc4)oc23)CC1 | 98.1%
CCN1C(=O)N(CC)C2C1NN=c1s/c(=C3\C(=O)N(CCc4ccccc4)c4ccccc43)c(=O)n12 (stereo not given) | 8.77% (active)
O=C(Cn1nnc([N+](=O)[O-])n1)c1ccccc1 | 40.6%
COc1ccc2nc3cc(Cl)ccc3c(NCCN)c2c1 | -23.6% (active)

Structure (SMILES) | growth
Clc1nn2c(Cn3cnc4c(NCc5ccccc5)ncnc43)nnc2c2ccccc12 | 37.7%
CC1(C)CC[C@]2(C(=O)N3CCOCC3)CC[C@]3(C)C(=CC[C@@H]4[C@@]5(C)C/C(=C/c6ccncc6)C(=O)C(C)(C)[C@@H]5CC[C@]43C)[C@@H]2C1 | -33.5% (active)
Fc1ccc(CNc2c3ccccc3nc3ccccc23)cc1 | -0.445% (active)
Cc1ccc(S(=O)(=O)n2cc(C3C(Cl)C(=O)N3c3ccc(N4CCOCC4=O)cc3)c3ccccc32)cc1 (stereo not given) | 21.6%
Cc1ccc(N=Nc2c(N)nn(-c3ccccc3)c2N)cc1 | -1.12% (active)
C=CCn1c(SCC(=O)Nc2ccc(C(=O)/C=C/c3ccc(OC)cc3)cc2)nnc1-c1ccccc1 | 5.8% (active)
COc1ccc(C(c2cc(OC)c(OC)c(OC)c2)N2CCN(Cc3ccccc3)CC2)cc1 (stereo not given) | 84.1%
Cc1ccccc1CNc1c2ccccc2nc2ccccc12 | -8.88% (active)
CCOC(=O)c1c2c(n3c1NCC3)-c1ccccc1C2=O | 105%
COc1cccc(/C=C/C(=O)c2cc3c(N)c(C(=O)Nc4ccccc4C)sc3nc2C)c1 | -20.8% (active)
Cn1c(O)c(C(/C=C/c2ccccc2)=Nc2ccccc2N)c(=O)n(C)c1=O | 58.7%
CCN1C(=O)N(CC)C2C1NN=c1s/c(=C\c3ccccc3Br)c(=O)n12 (stereo not given) | 15.5%
CN1CCN(Cc2ccc(NC(=O)c3cncc(C#Cc4cnn5ccccc45)c3)cc2C(F)(F)F)CC1 | -17.5% (active)
Cc1ccc(/C=C(\C#N)C(=O)Nc2ncc(Cc3cc(Cl)ccc3Cl)s2)o1 | 49.3%
O=C(CCCCl)NNc1nccc(Nc2ccc(S(=O)(=O)Nc3ccncc3)cc2)n1 | 104%
CC(CN)[C@@H]1CC[C@]2(CO)CC[C@]3(C)[C@H](CC[C@@H]4[C@@]5(C)CCC(N)C(C)(C)[C@@H]5CC[C@]43C)[C@@H]12 (stereo not given in full) | -38.2% (active)
COc1ccc(Nc2ncc(C(N)=O)c(NCCCNC(=O)C3CCC3)n2)cc1 | 72.9%
COc1ccc2nc(SCC(=O)Nc3ccccc3C)[nH]c2c1 | 90.1%
Fc1ccc(COc2ccc(Nc3ncnc4sc5c(c34)CCCC5)cc2)cc1 | 79.4%
CN1CCN(C(=O)c2cc(-c3ccc4ncnc(N5CCc6cc(F)c(Cl)cc65)c4c3)cnc2N)CC1 | -25.7% (active)
